Assay [1] can be described thus: optical density shifts of acrAB sulA E. coli – strain DRC41, OD650, 48 h, E. coli filamentation inducer project, primary screen (AID 1152).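 Also: E. coli MC1000 strain DRC41 lacking acrAB efflux pump and sulA.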 The settings on record: higher = more signal, called active from +8 up or from −8 down.
The nature of assay [2]: probe aLefty1 binding on compound microarray – biochemical, small-molecule microarray, 635/667 nm fluorescence, primary screen (AID 1153).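 Also: score merges spot fluorescence with signal-to-noise ratio from the scanned slide images.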 Particulars: higher = more signal.
A short description of assay [3]: plasmodial surface anion channel blockers, osmotic lysis – cell-based, P. falciparum Indochina, OD700, 1 h, primary screen (AID 1154). The settings on record: P. falciparum Indochina infected RBC osmotic lysis, higher = more signal, called active from +8 up or from −8 down.
Assay [4] in a line: plasmodial surface anion channel blockers, osmotic lysis – cell-based, P. falciparum Indochina, OD700, 2 h, primary screen (AID 1155).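 Also: lysis reports solute entry through the parasite surface anion channel PSAC.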 The settings on record: P. falciparum Indochina infected erythrocytes, higher = more signal, called active from +8 up or from −8 down.
The nature of assay [5]: changes in parasitized red cell lysis, either direction – P. falciparum Indochina, OD700, 3 h, PSAC antagonist project, primary screen (AID 1156). The settings on record: P. falciparum-infected erythrocytes, osmotic lysis, higher = more signal, called active from +8 up or from −8 down.
Assay [6] is described as follows: plasmodial surface anion channel blockers, osmotic lysis – cell-based, P. falciparum Indochina, OD700, 18 h, primary screen (AID 1157). The settings on record: P. falciparum Indochina infected erythrocytes, osmotic lysis OD700, 18 h; higher = more signal, called active from +8 up or from −8 down.
The nature of assay [7]: S6 kinase pathway phospho-S6 level changes – cell-based, A549, cytoblot, luminescence, serum-stimulated, primary screen (AID 1158).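 Also: serum-stimulated A549 lung adenocarcinoma cells; signal is phosphorylated S6 detected by cytoblot immunostaining with HRP secondary.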 Particulars: 5 h, higher = more signal.
Assay [8] addresses NADPH oxidase 2 (Homo sapiens) (UniProt P04839). In words: compounds shifting NOX2 Amplex Red fluorescence – cell-based, HEK293-NOX2, PMA-stimulated, NOX inhibitor project, primary screen (AID 1159). Also: test concentration not given here. Particulars: 45 min, higher = more signal, called active from +8 up or from −8 down.
The target in assay [9] is NADPH oxidase 4 (Homo sapiens) (UniProt Q9NPH5). In words: compounds shifting NOX4 Amplex Red fluorescence – cell-based, HEK293-NOX4, tetracycline-induced, NOX inhibitor project, primary screen (AID 1160). The settings on record: HEK293-NOX4, Amplex Red H2O2 fluorescence, 45 min; higher = more signal, called active from +8 up or from −8 down.
Assay [10] addresses NADPH oxidase 5 (Homo sapiens) (UniProt Q96PH1). The assay is described as follows: compounds shifting NOX5 Amplex Red fluorescence – cell-based, HEK293-NOX5, NOX inhibitor project, primary screen (AID 1161). Particulars: HEK293-NOX5, ionomycin, 45 min, higher = more signal.
Assay [11] can be described thus: compound effects on lung adenocarcinoma cell viability – A549, calcein-AM fluorescence, 48 h, basal, profiling panel (AID 1162). Also: test concentration not given here. Particulars: higher = more signal.
A short description of assay [12]: compound effects on differentiated 3T3-L1 adipocyte viability – cell-based, 3T3-L1 adipocytes, calcein-AM fluorescence, 48 h, basal, profiling panel (AID 1163). Also: test concentration not given here. Particulars: 3T3-L1 adipocytes viability, higher = more signal.
A short description of assay [13]: compound effects on hepatocellular carcinoma cell viability – HepG2, calcein-AM fluorescence, 48 h, basal, profiling panel (AID 1164). Also: test concentration not given here. Particulars: higher = more signal.
A short description of assay [14]: compound effects on multiple myeloma cell viability – MM1S, calcein-AM fluorescence, 48 h, basal, profiling panel (AID 1165).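 Also: viability of MM1S multiple myeloma cells under basal unstimulated conditions; test concentration not given here.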 The settings on record: higher = more signal.
Assay [15] can be described thus: calcein-AM signal in unstimulated myeloma cells – cell-based, calcein-AM fluorescence, 48 h, PK04 Diversity Set, profiling panel (AID 1166).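 Also: cells grown under basal conditions without added stimulus; test concentration not given here.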 Particulars: RPMI8226 myeloma viability, higher = more signal.
A short description of assay [16]: JC-1 mitochondrial signal, unstimulated HepG2 cells – cell-based, JC-1 fluorescence, 24 h, 100 nL compound, profiling panel (AID 1167). Also: test concentration not given here. Particulars: HepG2 mitochondrial potential, higher = more signal.
A short description of assay [17]: JC-1 mitochondrial signal, unstimulated adipocytes – cell-based, JC-1 fluorescence, 3T3-L1 adipocytes, 24 h, 100 nL compound, profiling panel (AID 1168). Also: test concentration not given here. The settings on record: JC-1 mitochondrial fluorescence, higher = more signal, called active from +8 up or from −8 down.
Assay [18] is described as follows: JC-1 mitochondrial signal, unstimulated myeloma cells – cell-based, JC-1 fluorescence, RPMI8226, 24 h, 100 nL compound, profiling panel (AID 1169). Also: test concentration not given here. Particulars: JC-1 mitochondrial potential fluorescence, higher = more signal.
The nature of assay [19]: JC-1 mitochondrial signal, unstimulated MM1S myeloma – cell-based, JC-1 fluorescence, 24 h, 100 nL compound, profiling panel (AID 1170). Also: test concentration not given here. The settings on record: MM1S mitochondrial potential, higher = more signal.
Assay [20] is described as follows: resazurin metabolic signal in A549 cells – cell-based, resazurin fluorescence, 24 h, PK04 Diversity Set, profiling panel (AID 1171). Also: test concentration not given here. The settings on record: A549 viability, higher = more signal, called active from +8 up or from −8 down.

Structures are written as SMILES. Active and inactive are the calls of the source.

Sequence of NADPH oxidase 5 (Homo sapiens) (Q96PH1 whole entry, looked up): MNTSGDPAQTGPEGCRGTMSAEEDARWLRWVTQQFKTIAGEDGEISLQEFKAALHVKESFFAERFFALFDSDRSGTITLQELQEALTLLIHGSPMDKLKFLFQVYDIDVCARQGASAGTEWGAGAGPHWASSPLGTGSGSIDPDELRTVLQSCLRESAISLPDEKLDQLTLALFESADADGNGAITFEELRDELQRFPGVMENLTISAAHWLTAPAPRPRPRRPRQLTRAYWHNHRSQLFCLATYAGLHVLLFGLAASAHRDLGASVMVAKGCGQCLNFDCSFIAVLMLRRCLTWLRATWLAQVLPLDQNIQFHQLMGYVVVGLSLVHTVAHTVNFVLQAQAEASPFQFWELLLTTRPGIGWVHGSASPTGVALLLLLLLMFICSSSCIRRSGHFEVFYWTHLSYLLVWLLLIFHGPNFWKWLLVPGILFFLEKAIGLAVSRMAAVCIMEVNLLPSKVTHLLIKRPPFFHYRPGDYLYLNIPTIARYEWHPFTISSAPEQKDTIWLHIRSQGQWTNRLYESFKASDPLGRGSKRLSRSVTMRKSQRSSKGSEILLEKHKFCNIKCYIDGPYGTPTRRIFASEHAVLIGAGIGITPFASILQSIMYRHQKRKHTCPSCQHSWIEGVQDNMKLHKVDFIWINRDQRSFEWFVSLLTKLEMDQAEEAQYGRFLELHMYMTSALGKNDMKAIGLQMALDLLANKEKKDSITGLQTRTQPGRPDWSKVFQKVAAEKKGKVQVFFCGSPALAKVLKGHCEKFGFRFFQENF
Sequence of NADPH oxidase 2 (Homo sapiens) (P04839 whole entry, looked up): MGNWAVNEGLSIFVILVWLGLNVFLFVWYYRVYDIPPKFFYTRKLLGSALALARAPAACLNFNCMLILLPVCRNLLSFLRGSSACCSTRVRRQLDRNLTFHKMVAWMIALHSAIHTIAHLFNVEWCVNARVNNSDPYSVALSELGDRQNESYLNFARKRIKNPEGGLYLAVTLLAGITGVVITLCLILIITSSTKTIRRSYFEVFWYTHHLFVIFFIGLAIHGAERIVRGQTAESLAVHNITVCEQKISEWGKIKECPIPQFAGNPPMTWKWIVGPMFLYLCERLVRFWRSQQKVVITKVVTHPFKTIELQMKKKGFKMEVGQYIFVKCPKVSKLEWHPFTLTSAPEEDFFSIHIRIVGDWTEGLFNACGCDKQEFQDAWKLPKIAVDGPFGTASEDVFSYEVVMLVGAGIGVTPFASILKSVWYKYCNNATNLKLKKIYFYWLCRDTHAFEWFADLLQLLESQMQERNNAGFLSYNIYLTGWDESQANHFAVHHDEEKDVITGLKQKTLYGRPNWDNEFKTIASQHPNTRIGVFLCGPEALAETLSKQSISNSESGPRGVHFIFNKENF
Sequence of NADPH oxidase 4 (Homo sapiens) (Q9NPH5 whole entry, looked up): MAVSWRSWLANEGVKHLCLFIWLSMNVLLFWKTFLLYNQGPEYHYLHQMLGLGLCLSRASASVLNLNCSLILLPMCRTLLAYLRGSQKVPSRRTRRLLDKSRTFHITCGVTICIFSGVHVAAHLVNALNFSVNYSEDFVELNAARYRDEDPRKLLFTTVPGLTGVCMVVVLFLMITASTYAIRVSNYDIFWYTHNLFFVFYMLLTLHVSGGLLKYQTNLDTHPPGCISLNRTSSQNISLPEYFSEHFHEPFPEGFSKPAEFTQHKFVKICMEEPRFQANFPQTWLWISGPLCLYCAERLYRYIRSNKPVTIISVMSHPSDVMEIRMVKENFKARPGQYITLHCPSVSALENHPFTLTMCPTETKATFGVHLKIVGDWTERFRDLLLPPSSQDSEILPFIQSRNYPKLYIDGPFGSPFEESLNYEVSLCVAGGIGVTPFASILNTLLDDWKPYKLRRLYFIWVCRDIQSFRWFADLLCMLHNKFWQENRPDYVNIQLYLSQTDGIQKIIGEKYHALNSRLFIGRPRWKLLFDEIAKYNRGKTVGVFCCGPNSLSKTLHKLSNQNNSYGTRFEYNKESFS

In the case of `COc1cc(NN2C(C(O)c3cc(OC)c(OC)c(OC)c3)C=CC3C(=O)N(C)C(=O)C32)cc(OC)c1OC` (stereo not given), the z-score is -1.12 (inactive) in [1]; 0.367 (inactive) in [3]; 0.0378 (inactive) in assay [4]; 0.508 (inactive) in [5]; 0.853 (inactive) in assay [6]; -0.402 in assay [7]. The z-score was -1.81 (inactive) in assay [8]; -2.26 (inactive) in assay [9]; -2.51 in [10]; -0.991 in assay [11]; -0.919 in assay [12]; -0.122 in assay [13]. Further, the z-score is -0.147 in [14]; -0.176 in [15]; -1.09 in assay [16]; -1.04 (inactive) in assay [17]; 0.729 in assay [18]; -0.417 in [19]. The z-score in [20] was -0.4 (inactive). Besides, in [2], the composite z-score worked out at 0.179.

`COc1cc2c(cc1O)C(c1cccs1)N(Cc1cc3c(cc1Br)OCO3)CC2` (stereo not given): the z-score in [1] was -1.8 (inactive); in [3] it was 10.2 (active); in assay [4] it was 2.26 (inactive); in assay [5], -1.06 (inactive); in assay [6] it was 1.41 (inactive); in assay [7], 0.0127. In addition, the z-score in [8] is -4.19 (inactive); in assay [9] it was -2.38 (inactive); in assay [10], -2.26; in [11], -1.67; in assay [12], -0.406; in assay [13], -3.83. The z-score was -3.19 in assay [14]; -4.43 in assay [15]; -3.57 in assay [16]; -0.0381 (inactive) in [17]; -0.976 in assay [18]; -0.488 in [19]. Also, the z-score in [20] is -0.741 (inactive). This molecule also returned a composite z-score in assay [2] of -0.566.

As for `CCC1=C2CN(Cc3ccccc3)[C@@H](C(=O)Cc3ccccc3)C2C=CCC1` (stereo not given in full), the z-score in assay [1] is 0.806 (inactive); in assay [3], 0.26 (inactive); in [4] it was -1.13 (inactive); in [5], 0.564 (inactive); in assay [6], -2 (inactive); in assay [7], 0.492. Besides, the z-score in assay [8] was -1.12 (inactive); in assay [9] it was -1.42 (inactive); in assay [10], -0.123; in [11] it was 0.0398; in [12], 1.47; in [13], -0.342. Besides, the z-score in assay [14] is 0.435; in assay [15] it was -0.96; in [16], 0.821; in assay [17], 0.152 (inactive); in assay [18] it was 0.424; in assay [19], -0.948. For the same molecule, the z-score in assay [20] was 0.822 (inactive). In addition, in [2], the composite z-score was -0.0984.

With `CCOC(=O)C[C@H]1[C@H](OC(=O)c2ccc(C(=O)c3ccccc3)cc2)[C@@H](NC(=O)C2CCCCC2)c2cc(OCCCO)ccc2N1C(=O)c1ccc2ccccc2n1`, the z-score in [1] was 1.94 (inactive); in assay [3], 3.11 (inactive); in assay [4], 0.347 (inactive); in assay [5], -0.238 (inactive); in assay [6] it was 0.0872 (inactive); in assay [7], 0.0955. Also, the z-score in [8] is -1.62 (inactive); in [9], 0.402 (inactive); in [10] it was 0.124; in assay [11], 0.123; in [12], 0.347; in [13] it was 2.23. For the same molecule, the z-score in assay [14] is -0.436; in [15], 1.31; in assay [16], 1.9; in assay [17] it was 1.45 (inactive); in assay [18], 0.592; in [19], -0.543. For the same molecule, in [20], the z-score is -0.0397 (inactive). Also, in assay [2], the composite z-score came to 0.596.

Regarding `O=C(O)[C@@H]1C[C@@H]2C(=O)N3CCC[C@H]3C(=O)N2[C@@H]1c1ccc(O)cc1`, the z-score in assay [1] is 2.3 (inactive); in [3] it was 3.69 (inactive); in assay [4] it was -0.325 (inactive); in assay [5], -3.21 (inactive); in assay [6] it was -1.54 (inactive); in [7], 0.722. Further, the z-score was -8.21 (active) in assay [8]; -4.92 (inactive) in assay [9]; -5.18 in assay [10]; -0.335 in assay [11]; 1.13 in assay [12]; -0.763 in assay [13]. Moreover, the z-score in assay [14] is -3.42; in [15], 0.0242; in [16], 0.0357; in [17] it was -0.184 (inactive); in assay [18], -0.704; in [19], -1.34. Further, the z-score in assay [20] was -0.609 (inactive). In [2], this molecule registered a composite z-score of 0.266.

On to `CN(C)C(=O)[C@]1(Cc2ccccc2CN=[N+]=[N-])N=C(c2ccc(OCCCO)cc2)O[C@@H]1c1ccccc1`, for which the z-score in assay [1] was -0.532 (inactive); in assay [3] it was 27.1 (active); in assay [4], 22.9 (active); in assay [5], 1.76 (inactive); in [6], 0.96 (inactive); in [7], 1.87. The z-score was -4 (inactive) in [8]; -2.05 (inactive) in [9]; -1.94 in assay [10]; -2.01 in assay [11]; 0.894 in [12]; -1.65 in assay [13]. Besides, the z-score in assay [14] is -3.16; in assay [15] it was -4.37; in assay [16], -0.117; in assay [17] it was -0.58 (inactive); in assay [18], -1.33; in assay [19], -1.37. Moreover, the z-score in [20] was 0.721 (inactive). This molecule had a composite z-score in assay [2] of 0.457.

Consider `[N-]=[N+]=Nc1ccccc1C[C@@]1(C(=O)NCCN2CCOCC2)N=C(c2ccc(OCCCO)cc2)O[C@@H]1c1ccccc1N=[N+]=[N-]`, for which the z-score was -0.374 (inactive) in [1]; 30.8 (active) in assay [3]; 30.8 (active) in assay [4]; 2.72 (inactive) in assay [5]; 2.78 (inactive) in [6]; -0.26 in assay [7]. The z-score is -2.91 (inactive) in [8]; -0.157 (inactive) in assay [9]; -1.6 in assay [10]; -1.96 in assay [11]; 0.205 in assay [12]; -2.04 in assay [13]. Further, the z-score is -2.94 in [14]; -3.31 in assay [15]; -0.112 in [16]; -0.29 (inactive) in assay [17]; -1.26 in assay [18]; -1.27 in [19]. The z-score in assay [20] is -1 (inactive). In assay [2], this molecule had a composite z-score of 0.632.

Regarding `CC(C)c1ccc(NN2C(C(O)c3ccc(F)cc3)C=CC3C(=O)N(c4ccccc4)C(=O)C32)cc1` (stereo not given), the z-score in [1] is -0.601 (inactive); in [3], 3.82 (inactive); in assay [4] it was 1.76 (inactive); in [5], 0.0964 (inactive); in assay [6], 1.44 (inactive); in [7], -1.05. The z-score in [8] is -1.15 (inactive); in assay [9], -2.78 (inactive); in assay [10], -2.6; in assay [11] it was 0.394; in assay [12], -1.37; in [13] it was 0.747. Besides, the z-score was -1.12 in assay [14]; -1.46 in assay [15]; -1.18 in assay [16]; -0.382 (inactive) in assay [17]; 0.282 in assay [18]; -0.958 in assay [19]. For the same molecule, the z-score in assay [20] is -0.12 (inactive). The same molecule gave a composite z-score in assay [2] of 0.498.

Turning to `NC(=O)NCC#Cc1ccc2c(c1)[C@]1(C(=O)N2)[C@H](c2ccccc2OCCO)N2[C@H](c3ccccc3)[C@H](c3ccccc3)OC(=O)[C@H]2[C@@H]1C(=O)O`, the z-score in assay [1] was 0.851 (inactive); in assay [3], 1.07 (inactive); in assay [4], -0.525 (inactive); in assay [5] it was -1.78 (inactive); in assay [6] it was 0.0482 (inactive); in assay [7], 0.171. The z-score was 2.78 (inactive) in assay [8]; 0.517 (inactive) in [9]; -0.123 in assay [10]; -0.371 in assay [11]; -0.161 in assay [12]; -1.06 in [13]. The z-score was -0.253 in assay [14]; 0.713 in assay [15]; -0.716 in assay [16]; 0.485 (inactive) in [17]; 0.689 in [18]; -0.394 in [19]. Also, in assay [20], the z-score was 1.73 (inactive). The molecule further showed a composite z-score in [2] of -0.278.

The record behind these values is PubChem BioAssay.
